# Screening data from PubChem BioAssay.
# Tau fluor cs: counter-screen for tau fibril formation inhibitors; tau K18 P301L Alexa594 fluorescence, heparin fibrillization; Potency, µM (doses to about 57.7 µM); 280,000 tested, 0.93% active; AID 1463; further: nearly all actives have a fitted effect of over 55% in size
#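 Human tau K18 P301L (15 uM unlabeled, 0.24 uM Alexa 594-labeled) in 100 mM sodium acetate pH 7 with 20 uM heparin, 6 hr at 37 C. ThT 30 uM added, 1 hr ambient; Alexa 594 FP and total fluorescence read at 555/632 nm.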
# Tau fibril ThT: inhibitors of human tau fibril formation, thioflavin T binding | P10636 | recombinant tau K18 P301L (four-repeat tau fragment), heparin-induced fibrillization, ThT fluorescence | Potency, µM (highest dose often 57.4 µM), hits mostly inhibitors | 270,000 tested, 2.1% active | AID 1460; further: nearly all actives have a fitted effect of over 55% in size
# Target sequence (P10636 561-689 P618L limits assumed): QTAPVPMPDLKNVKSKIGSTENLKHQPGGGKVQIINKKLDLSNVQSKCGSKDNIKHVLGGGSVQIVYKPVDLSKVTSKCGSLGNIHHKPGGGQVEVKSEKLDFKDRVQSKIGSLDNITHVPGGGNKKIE
#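 K18 P301L tau (15 uM + 0.24 uM Alexa 594-tagged), heparin 20 uM, NaOAc pH 7, 6 h 37 C; ThT 30 uM, 1 h RT, ex 450/em 510 nm.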
# Tau FP inhib: inhibitors of human tau fibril formation; P10636; K18 P301L tau heparin fibrillization, Alexa594 FP, 6 h; Potency, µM (highest dose often 57.7 µM), usual class: inhibitors; 280,000 tested, 0.39% active; AID 1468; further: nearly all actives have a fitted effect of over 55% in size
#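 Compound effects on tau fibrillization are measured by Alexa 594 fluorescence polarization (ex 555, em 632 nm). K18 P301L tau is used at 15 uM with 0.24 uM labeled tracer, and 20 uM heparin induces aggregation over 6 hr at 37 C.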
# Sfp inh: inhibitors of Bacillus subtilis Sfp phosphopantetheinyl transferase | Q9F4F7 | Potency, µM, hits mostly inhibitors | AID 1490 | 310,000 tested, 3.5% active | Biochemical Sfp PPTase activity, qHTS;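 further: the enzyme is Sfp with the accession as filed and its product quenches rhodamine fluorescence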
#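 Fluorescence-quenching assay with 15 nM Sfp, 5 uM rhodamine-CoA and 12.5 uM BHQ-2-labelled ybbR peptide in pH 7.6 Hepes/MgCl2 buffer. Enzyme was pre-incubated with compound for 15 min at room temperature. Rate was taken from the 30-min fluorescence change (525/598 nm).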
# FBPA coupling cs: inhibits coupling enzyme system, counter-screen for aldolase hits; activity change, negative = inhibition, % at 58.2 µM, hits read low; coupling enzyme system counterscreen, AmpLite Red fluorescence; 290,000 tested, 0.67% active; in the data active means activity change below about -30%
#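 Final compound at 57.5 uM, incubated 10 min at RT with coupling enzyme reagent (glyceraldehyde-3-phosphate), then 20 min with substrate and AmpLite Red detection. Fluorescence read at 525/598 nm; tests interference with the coupling assay, not aldolase inhibition.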
# G9a inh: inhibitors of human histone lysine methyltransferase G9a. AID 504332. 350,000 tested, 8.8% active. Q96KQ7. G9a H3K9 monomethylation, AlphaScreen, 2 h. Potency, µM (titrated, usually from 102 µM), hits mostly inhibitors; further: nearly all actives have a fitted effect of over 75% in size
# Target sequence (Q96KQ7 913-1193 limits assumed): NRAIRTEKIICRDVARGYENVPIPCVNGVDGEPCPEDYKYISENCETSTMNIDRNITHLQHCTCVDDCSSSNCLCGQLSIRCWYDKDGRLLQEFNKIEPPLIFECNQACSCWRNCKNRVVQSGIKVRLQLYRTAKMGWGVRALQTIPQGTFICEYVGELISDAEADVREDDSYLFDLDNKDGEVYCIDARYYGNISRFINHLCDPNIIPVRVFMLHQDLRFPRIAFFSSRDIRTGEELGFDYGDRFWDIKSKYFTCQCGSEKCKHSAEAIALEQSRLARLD
#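 Compounds were preincubated with 20 nM G9a for 15 min, after which biotinylated H3K9 peptide (500 nM) and SAM (20 uM) started a 2 h room-temperature reaction. Monomethylated product was quantified by antibody-based AlphaScreen chemiluminescence.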
# Numbers stand for hits; . = inactive; ? = inconclusive; / = no result given; [ ] = another dose, or the depositor's remark. An excerpt weighted towards active compounds, which were near 11% of everything screened. Unless noted, the call rests on the fitted dose curve; in most records, active means well fitted curve in the direction sought with a large enough effect; inconclusive means small, poorly fitted or top-dose-only effect, or another doubt; inactive means no such curve, though single readings can be large; an effect the other way counts as inactive or inconclusive.
SMILES,Tau fluor cs,Tau fibril ThT,Tau FP inhib,Sfp inh,FBPA coupling cs,G9a inh
CCCCNCCOCCOc1ccccc1-c1ccccc1,.,.,.,.,.,?
CC(=O)NC1C(=O)N(CCc2ccccc2)c2ccc(Br)cc21 (stereo unspecified),.,.,.,.,.,11µM
O=C(Nc1cccc(Cl)c1)Nc1cc(S(=O)(=O)N2CCOCC2)ccc1N1CCCC1,14µM[quencher],.,.,.,.,?
OC(CNCCc1ccc(C(F)(F)F)cc1)COc1cccc2ccccc12 (stereo unspecified),?,?,.,25µM,.,.
Cc1noc(C)c1C(=O)N1CCC2(CCCN(c3ccccn3)C2)CC1,/,/,/,.,.,.[12.7 µM]
O=C(OCC#CCSc1nnc(-c2cccc3ccccc23)o1)c1cccc2[nH]ccc12,/,/,/,/,/,.[12.7 µM]
CCCc1sc(N)nc1-c1ccc(Cl)cc1,.,.,.,.,.,45µM
COc1ccc(C(=O)O)cc1S(=O)(=O)Nc1ccccc1C(=O)NCc1ccc2c(c1)OCO2,/,/,/,/,/,.[2.33 µM]
O=C(COC(=O)CCC(=O)c1ccc(F)cc1)Nc1ccc(N2CCOCC2)cc1,.,?,.,.,.,50µM
O=[N+]([O-])c1ccc(Sc2nnnn2-c2ccccc2)nc1,?,?,.,.,.,.
CCOC(=O)c1[nH]c(C)c(CCC(=O)Nc2cc(Cl)ccc2C)c1C,.,.,.,/,/,.
CCN(CC)c1cc(C)c2cc(NC(=O)c3ccc(F)cc3Cl)ccc2n1,?,?,.,/,/,.
C#CC[N+](C)(C)CCCCCCCCCCCC,.,.,?,.,.,.
O=C(O)CCN1C(=O)/C(=C\c2ccc(-c3nc4ccccc4s3)o2)SC1=S,.,2µM,.,45µM,.,?
COc1cccc(-c2oc3ccccc3c(=O)c2O)c1,?,?,.,.,.,/
CC1CCCN(S(=O)(=O)c2ccc(S(=O)(=O)NC(C)c3cccs3)cc2)C1 (stereo unspecified),.,.,.,.,.,40µM
CC[N+]1=C(C)C(C)(C)c2cc(C)ccc21,0.708µM[fluorescent],3.55µM,?,.,.,?
Cc1nnc(NC(=O)c2ccccc2-c2ccccc2C(=O)O)s1,.,.,.,.,.,/
O=[N+]([O-])/C(C(Cl)=C(Cl)Cl)=C(\Nc1ccc(F)cc1)n1cncn1,.,?,.,.,.,8.91µM
CCc1ccc(CCC(=O)Nc2nccs2)o1,.,.,.,8.9µM,.,?
O=C(COC(=O)c1ccc(O)cc1O)Nc1ccc2c(c1)OCCO2,/,/,/,/,/,.[12.7 µM]
CN(C)c1ncc2ncc(=O)n(CCc3ccccc3)c2n1,/,/,/,.,.,.[0.501 µM]
O=c1[nH][nH]c(-c2ccccc2O)c1C(C[N+](=O)[O-])c1ccc(Br)cc1 (stereo unspecified),?,?,.,.,.,.
N#CC(C#N)=C1c2cc(S(N)(=O)=O)ccc2-c2ccc(S(N)(=O)=O)cc21,.,?,.,40µM,.,18µM
O=C(O)c1cc(O)c2c(c1)[C@@H]([C@H]1c3cc(C(=O)O)cc(O)c3C(=O)c3c(O[C@@H]4O[C@H](CO)[C@@H](O)[C@H](O)[C@H]4O)cccc31)c1cccc(OC3O[C@H](CO)[C@@H](O)[C@H](O)[C@H]3O)c1C2=O (stereo partly specified),/,/,/,/,/,1.3µM
SMILES,Tau fluor cs,Tau fibril ThT,Tau FP inhib,Sfp inh,FBPA coupling cs,G9a inh
COc1ccc(OC)c(CN2CCCCCC2)c1,/,/,/,.,.,45µM
Cn1c(=O)oc2cc(S(=O)(=O)NC(Cc3ccccc3)C(=O)NCc3ccccc3Cl)ccc21 (stereo unspecified),.,.,.,/,/,.
CN(CC(=O)Nc1ccc(F)c(F)c1F)C(=O)c1ccc2c(c1)OCCO2,/,/,/,/,/,.[0.501 µM]
Cc1cc(C(=O)COc2cc(F)ccc2[N+](=O)[O-])c(C)n1C1CC1,.,.,.,.,.,35.5µM
CCOC(=O)c1c(-c2ccccc2)csc1NC(=O)CSc1ccccc1,.,.,.,.,.,.
Cc1ccc(-c2csc(N3CCN(CCCn4c(C(F)(F)F)nc5ccccc54)CC3)n2)cc1,/,/,/,.,.,45µM
Cc1ccc(S(=O)(=O)N2CCN(C(=O)c3ccc(N4CCCCC4)c([N+](=O)[O-])c3)CC2)cc1,/,/,/,.,.,31.6µM
O=C(O)CNS(=O)(=O)c1ccc2c(c1)C(=O)c1cc(S(=O)(=O)NCC(=O)O)ccc1-2,/,/,/,.,.,45µM
CC(C(=O)Nc1ccccc1-c1ccccc1)N1CCN(S(=O)(=O)c2ccccc2)CC1 (stereo unspecified),.,.,.,.,.,.
NC(=O)[C@@H]1CCCNc2c(I)cc([N+](=O)[O-])cc2C(=O)N[C@@H](CO)C(=O)N[C@@H](Cc2ccc(O)cc2)C(=O)N1,.,?,.,.,.,45µM
CCN(CC)c1ccc2c(C)c(Cl)c(=O)oc2c1,.[2.34 µM],.,.[2.34 µM],56.2µM,.,12.6µM
NCCC(=O)N1c2ccccc2Sc2ccccc21,/,/,/,.,.,/
CCOC(=O)C1=C(CN2CCN(c3ccc(OC)cc3)CC2)NC(=O)NC1c1ccc(OC)cc1 (stereo unspecified),.,.,.,/,/,11.2µM
Cc1cccc(-c2nsc(SCC(=O)NCc3ccc4c(c3)OCO4)n2)c1,.,.,.,.,.,.
Cc1cc(C)c2nc(N3C(=O)C(O)=C(C(=O)c4ccco4)C3c3ccco3)sc2c1 (stereo unspecified),/,/,/,.,.,?
Cc1cc(C)nc(NN2C(=O)C=CC2=O)n1,/,/,/,14µM,.,2.8µM
Cc1cc(NC(=O)Cn2c(=O)n(Cc3ccccc3)c(=O)c3ccccc32)no1,.,.,.,25µM,.,.[2.33 µM]
O=C(/C=C/c1ccccc1Cl)c1ccccc(=O)c1O,.,14µM,?,45µM,.,32µM
CCc1ccc(CN2CCCC(C(=O)N3CCCCC3)C2)cc1 (stereo unspecified),/,/,/,.,.,8.9µM
COc1ccc2oc(-c3cccc(NC(=O)c4sc5c([N+](=O)[O-])cccc5c4Cl)c3)nc2c1,.,.,.,/,/,.
CCOc1ccc2[nH]c(=O)c(CN(Cc3ccco3)C(CC)c3nnnn3Cc3ccccc3)cc2c1 (stereo unspecified),.,25µM,?,?,.,35µM
CC1=CC(c2ccc(Cl)cc2)n2nc(NC(=O)CCC(=O)O)nc2N1 (stereo unspecified),.,/,.,.,.,20µM
CN(C)C(=S)Nn1c(-c2ccccc2)nc2ccccc2c1=O,.,.,.,.,.,.
CC(=O)Nc1sc2c(c1CN1CCN(c3ccccn3)CC1)CCCC2,.,.,.,.,.,32µM
COC(=O)c1cc(S(=O)(=O)N2CCCCC2)ccc1N1CCOCC1,/,/,/,/,/,50µM
COc1cc(CNCCSc2nnnn2C)ccc1OCc1ccc(C)cc1,.,.,.,/,/,.
O=C(NCC(=O)N(Cc1ccccc1)C(C(=O)NC1CCCC1)c1ccncc1)c1ccco1 (stereo unspecified),.,.,.,.,.,10µM
Cc1ccccc1NC(=S)NNC(=O)c1ccncc1,.,.,.,.,.,.
COc1cccc(/C=C2\CC(C)Cc3c2nc2ccccc2c3C(=O)O)c1OC (stereo unspecified),/,/,/,32µM,.,50µM
